Compounds without any hit were thinned out: in the full panel of roughly 83,000, 20% have a hit.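 Single-dose data. Exposure time 48 hours. Values below 10 considered active.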 Unmarked numbers belong to inactive results. Calls of active or inactive are those of the source.
Columns and labels:
Assay in all cases: NCI-60 one-dose screen, 48 h (100 = growth as untreated, 0 = no growth, -100 = all killed)
Conditions in all cases: 10 µM unless noted
NCI-H23 lung = system: NCI-H23 lung
NCI-H226 lung = system: NCI-H226 lung
NCI-H322M lung = system: NCI-H322M lung
HOP-62 NSCLC = system: HOP-62 NSCLC
NCI-H460 lung = system: NCI-H460 lung
HOP-92 NSCLC = system: HOP-92 NSCLC
NCI-H522 lung = system: NCI-H522 lung
A549/ATCC NSCLC = system: A549/ATCC NSCLC
786-0 renal = system: 786-0 renal
COLO 205 colon = system: COLO 205 colon
DU-145 prostate = system: DU-145 prostate
K-562 leukemia = system: K-562 leukemia
MALME-3M melanoma = system: MALME-3M melanoma
MDA-MB-231 breast = system: MDA-MB-231 breast
RXF 393 renal = system: RXF 393 renal
SF-268 CNS = system: SF-268 CNS
SF-295 CNS = system: SF-295 CNS
SF-539 CNS = system: SF-539 CNS
UACC-257 melanoma = system: UACC-257 melanoma
M14 melanoma = system: M14 melanoma

Structure (SMILES) | growth (NCI-H23 lung) | growth (NCI-H226 lung) | growth (NCI-H322M lung) | growth (HOP-62 NSCLC) | growth (NCI-H460 lung) | growth (HOP-92 NSCLC) | growth (NCI-H522 lung) | growth (A549/ATCC NSCLC) | growth (786-0 renal) | growth (COLO 205 colon) | growth (DU-145 prostate) | growth (K-562 leukemia) | growth (MALME-3M melanoma) | growth (MDA-MB-231 breast) | growth (RXF 393 renal) | growth (SF-268 CNS) | growth (SF-295 CNS) | growth (SF-539 CNS) | growth (UACC-257 melanoma) | growth (M14 melanoma)
O=C(N=c1oc2ccccc2cc1-c1cc2ccccc2[nH]1)Nc1ccc(Cl)cc1 | 86.2% | 95.9% | 87.8% | 83.3% | 99.6% | 95.1% | 88.4% | 96.1% | 94.6% | 122% | 99.2% | 88.8% | 99.2% | 79.5% | 116% | 99.3% | 111% | 90.6% | 108% | 79.6%
CCCC1CCC(O)(C(C)(O)C(=O)NC2C(=O)N3NCCCC3C(=O)N(O)C(C)C(=O)N3NCCCC3C(=O)N3NCC(O)CC3C(=O)NC(C)C(=O)OC2C(C)C)OC1CC (stereo not given) | -85.9% (active) | -53.6% (active) | -90.8% (active) | -76% (active) | -82.4% (active) | -61.5% (active) | -25% (active) | -66.4% (active) | -78.6% (active) | -89% (active) | -99% (active) | -61.6% (active) | -71.7% (active) | -66.3% (active) | -54.3% (active) | -82.1% (active) | -85.3% (active) | -95.1% (active) | -83.3% (active) | -60.9% (active)
S=c1nc(-c2ccccc2)oc(=NC2CCCCC2)n1C1CCCCC1 | 61.1% | 105% | 28.3% | 62.8% | 10.7% | -24.9% (active) | -25.6% (active) | 31.5% | 43% | 58.8% | 13.4% | -42.6% (active) | 94.9% | 81.8% | 81.5% | 34.1% | 2.95% (active) | 65.2% | 95% | 84.8%
CCOC(=O)c1cnn2c3ccccc3n(S(=O)(=O)c3ccc(OC)cc3)c12 | 28.2% | 19.9% | 53.7% | 35% | 18.4% | 59.9% | 20.6% | 28.5% | 40.5% | -19.4% (active) | 14.8% | 11.2% | 60.7% | 10.2% | -6.6% (active) | 44.7% | 14.1% | -3.57% (active) | 80.1% | 25.3%
c1ccc(Nc2cc(-c3cccnc3)[nH]n2)cc1 | 105% | 94.1% | 95.5% | 84% | 111% | 94.4% | 89.5% | 93.3% | 98.1% | 106% | 100% | 101% | 118% | 107% | 107% | 85.8% | 97.6% | 70.2% | 100% | 117%
CCOC(=O)NCCc1ccccc1 | 101% | 107% | 93.2% | 99.7% | 112% | 82% | 98.1% | 89.6% | 112% | 112% | 118% | 91.4% | 110% | 116% | 115% | 114% | 98.3% | 111% | 100% | 110%
COc1ccc(-n2c(N)c(-c3nc4ccccc4[nH]3)cc(C#N)c2=O)cc1 | 86.8% | 35.3% | 102% | 90.8% | 87.1% | 84.7% | 74.2% | 94.9% | 92.5% | 105% | 87.9% | 93.5% | 92.1% | 90.8% | 67.2% | 95.8% | 94.1% | 77.2% | 96.4% | 109%
Cc1nc2ccccc2n1CC1C(=O)NC(=O)NC1=O | 102% | 114% | 95.5% | 105% | 111% | 97.8% | 94.4% | 96.4% | 103% | 115% | 117% | 94.8% | 106% | 114% | 123% | 106% | 102% | 100% | 101% | 110%
